Values joined by “and” are separate entries in the source; they are usually repeats but may differ in a detail not shown here. Equal entries are not always repeated. Inconclusive results are not listed. Active and inactive are the calls of the source. Unless noted, the call rests on the fitted dose curve; in most records, active means well fitted curve in the direction sought with a large enough effect in the repeat runs; inconclusive means weak or mixed curves; inactive means no such curve, though single readings can be large; an effect the other way counts as inactive or inconclusive.
Assays:
[1] = qHTS RealTime-Glo MT Cell Viability Assay in HEK293 cells - 0 hour (AID 1224880); further: top concentration of the series differs between compounds; nearly all actives have a fitted effect of over 45% in size
Procedure, shortened: (§1)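 Viable HEK293 cells reduce a cell-permeant prosubstrate; the product diffuses out and is consumed by NanoLuc in the medium to give light. Compounds went in after a 5 h incubation and plates were read over the treatment course.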

[2] = A CellTox Green Cytotoxicity Assay to monitor cytotoxicity in HEK293 cells - 32 hour (AID 1224881); further: nearly all actives have a fitted effect of over 40% in size; further: potency means the concentration at half of the fitted maximal effect
Procedure, shortened: (§2)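 Fluorescence intensity, read at 0, 8, 16, 24, 32 and 40 h of compound treatment, reflected dye binding to DNA of dead HEK293 cells; compounds (23 nL, DMSO) were added 5 h after plating cells with reagent.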

[3] = A CellTox Green Cytotoxicity Assay to monitor cytotoxicity in HepG2 cells - 0 hour (AID 1224882); further: nearly all actives have a fitted effect of over 35% in size
Procedure, shortened: (§3)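 Using 1536-well format, dye-containing HepG2 suspension was seeded, allowed 5 h at 37 C/5% CO2, dosed by pintool with compounds, positive and negative controls, and imaged for fluorescence across 40 h.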

[4] = A CellTox Green Cytotoxicity Assay to monitor cytotoxicity in HepG2 cells - 32 hour (AID 1224883); further: nearly all actives have a fitted effect of over 50% in size; further: potency means the concentration at half of the fitted maximal effect
Procedure, shortened: as §3

[5] = qHTS RealTime-Glo MT Cell Viability Assay in HepG2 cells - 16 hour (AID 1224885); further: nearly all actives have a fitted effect of over 50% in size
Procedure, shortened: (§4)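 Cell number in HepG2 cultures estimated from NanoLuc luminescence generated by metabolic reduction of a prosubstrate by living cells. The homogeneous, nonlytic format allowed repeated reads at 0, 8, 16, 24, 32 and 40 h of compound exposure.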

[6] = qHTS RealTime-Glo MT Cell Viability Assay in HEK293 cells - 24 hour (AID 1224886); further: nearly all actives have a fitted effect of over 50% in size; further: potency means the concentration at half of the fitted maximal effect
Procedure, shortened: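 Homogeneous bioluminescent viability format in HEK293 cells (600 cells/well). Following 5 h at 37 C/5% CO2, 23 nL compound was pintooled; the signal was measured repeatedly during 40 h incubation.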

[7] = qHTS RealTime-Glo MT Cell Viability Assay in HEK293 cells - 8 hour (AID 1224887); further: nearly all actives have a fitted effect of over 50% in size; further: potency means the concentration at half of the fitted maximal effect
Procedure, shortened: as §1

[8] = A CellTox Green Cytotoxicity Assay to monitor cytotoxicity in HEK293 cells - 16 hour (AID 1224888); further: nearly all actives have a fitted effect of over 35% in size
Procedure, shortened: as §2

[9] = qHTS RealTime-Glo MT Cell Viability Assay in HepG2 cells - 0 hour (AID 1224889); further: nearly all actives have a fitted effect of over 50% in size
Procedure, shortened: as §4

[10] = A CellTox Green Cytotoxicity Assay to monitor cytotoxicity in HepG2 cells - 8 hour (AID 1224890); further: nearly all actives have a fitted effect of over 45% in size
Procedure, shortened: as §3

[11] = qHTS assay to identify small molecule antagonists of the androgen receptor (AR) signaling pathway using the MDA cell line in the presence of 0.5 nM R1881 - cell viability counter screen (AID 1259242); further: nearly all actives have a fitted effect of over 45% in size; further: potency means the concentration at half of the fitted maximal effect
Procedure, shortened: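 Viability of MDA-kb2 cells was multiplexed with the luciferase AR readout; after 16 hr with compounds and R1881 at 0.5 nM final, CellTiter-Fluor fluorescence was recorded.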

[12] = target: Estrogen receptor (Homo sapiens) (UniProt P03372); test: qHTS assay to identify small molecule antagonists of the estrogen receptor alpha (ER-alpha) signaling pathway using the BG1 cell line in the presence of 0.1 nM 17-beta-estradiol (AID 1259244); further: nearly all actives have a fitted effect of over 50% in size; further: potency means the concentration at half of the fitted maximal effect
Procedure, shortened: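 Estradiol at 0.1 nM (final) stimulates the endogenous ER-alpha of VM7Luc4E2 cells carrying an ERE-driven luciferase; compounds are co-incubated 22 h at 37C and luciferase output quantified by luminescence.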

[13] = qHTS assay to identify small molecule HDAC inhibitors (AID 1259364); further: potency means the concentration at half of the fitted maximal effect;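 further: wild-type HCT-116 cells with endogenous class I/II HDAC activity; nearly all actives have a fitted effect of over 45% in size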
Procedure, shortened: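 Read-out: luminescence of HDAC-Glo I/II reagent, 30 min RT, reflecting class I/II deacetylase activity in whole HCT-116 cells pre-exposed 2 h to DMSO-dissolved compounds.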

[14] = qHTS assay to identify small molecule HDAC inhibitors - cell viability counter screen (AID 1259365)
Procedure, shortened: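 Counter screen in wild-type HCT-116 cells: compounds dissolved in DMSO are pin-transferred onto overnight-plated cells and left 2hr at 37C. ATP-based CellTiter-Glo luminescence then measures viable cells.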

[15] = qHTS assay to identify small molecule agonists of the sonic hedgehog signaling (Shh) pathway - cell viability counter screen (AID 1259366); further: nearly all actives have a fitted effect of over 50% in size; further: potency means the concentration at half of the fitted maximal effect
Procedure, shortened: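 Cells are plated at 2,000 per well and left 4hr at 37C, 5% CO2 before compound addition. After 23hr of treatment, CellTiter-Fluor reagent is added for 1hr at 37C and fluorescence is measured.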

[16] = qHTS assay to identify small molecule antagonists of the sonic hedgehog signaling (Shh) pathway - cell viability counter screen (AID 1259367); further: nearly all actives have a fitted effect of over 55% in size; further: potency means the concentration at half of the fitted maximal effect
Procedure, shortened: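 NIH/3T3-derived Gli1-Luc reporter cells, 2,000/well, plated 4 hr before compound addition, then stimulated with conditioned medium for 24 hr at 37C. Viability measured in the same wells by CellTiter-Fluor fluorescence, reagent added at 23 hr for 1 hr.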

[17] = A CellTox Green Cytotoxicity Assay to monitor cytotoxicity in HEK293 cells - 8 hour (AID 1224884); further: nearly all actives have a fitted effect of over 35% in size
Procedure, shortened: as §2

[18] = qHTS assay to identify small molecule antagonists of the estrogen receptor alpha (ER-alpha) signaling pathway using the BG1 cell line in the presence of 0.1 nM 17-beta-estradiol - cell viability counter screen (AID 1259241); further: nearly all actives have a fitted effect of over 40% in size; further: potency means the concentration at half of the fitted maximal effect
Procedure, shortened: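 Cells were plated and left 24 hr, compounds in DMSO were pinned in, 17beta-estradiol was added to 0.1 nM final, and after 22 hr CellTiter-Fluor reagent was added for 30 min before fluorescence was read.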

[19] = qHTS assay to identify small molecule phospholipidosis (PLD) inducers (AID 1259344; active means well fitted curve in the direction sought with a large enough effect; an effect the other way counts as inactive or inconclusive)
Procedure, shortened: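 HepG2 cells, 900/well, treated with compound plus LipidTOX Red for 24 h at 37 C; amiodarone positive and DMSO negative controls. Fixed with paraformaldehyde/Hoechst, then high-content imaging scored LipidTOX pit count and integrated intensity per well and per cell.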
On the % scale 0 is the no-effect control and ±100 the full control effect.

Estrogen receptor (Homo sapiens), sequence (P03372 whole entry, looked up): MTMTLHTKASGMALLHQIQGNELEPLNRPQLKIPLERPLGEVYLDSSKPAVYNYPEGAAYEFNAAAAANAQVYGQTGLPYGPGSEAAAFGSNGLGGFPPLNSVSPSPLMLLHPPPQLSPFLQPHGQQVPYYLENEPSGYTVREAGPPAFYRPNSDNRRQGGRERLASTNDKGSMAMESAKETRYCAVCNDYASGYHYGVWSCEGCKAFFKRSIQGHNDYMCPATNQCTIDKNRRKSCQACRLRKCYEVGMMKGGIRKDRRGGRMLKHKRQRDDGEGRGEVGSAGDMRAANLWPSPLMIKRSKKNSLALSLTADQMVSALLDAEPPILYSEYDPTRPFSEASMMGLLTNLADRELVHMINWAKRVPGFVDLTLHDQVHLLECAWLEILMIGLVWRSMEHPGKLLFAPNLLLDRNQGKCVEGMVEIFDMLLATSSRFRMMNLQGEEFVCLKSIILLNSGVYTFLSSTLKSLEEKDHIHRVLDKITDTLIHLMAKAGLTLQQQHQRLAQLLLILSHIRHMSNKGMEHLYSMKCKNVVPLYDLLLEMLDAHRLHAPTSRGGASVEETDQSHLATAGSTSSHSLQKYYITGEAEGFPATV

CCCCCCC(C)(C)C(=O)O
inactive: Potency [1] | Potency [2] | Potency [3] | Potency [4] | Potency [5] | Potency [6] | Potency [7] | Potency [8] | Potency [9] | Potency [10] | Potency [11] | Potency [12] | Potency [13] | Potency [14] | Potency [15] | Potency [16]

O=[N+]([O-])c1ccc(O/N=C/c2cc(Br)c(O)c(Br)c2)c([N+](=O)[O-])c1
active: Potency [6] 48.7 µM | Potency [18] 24.2 µM | Potency [12] 30.5 µM
inactive: Potency [1] | Potency [2] | Potency [3] | Potency [4] | Potency [17] | Potency [8] | Potency [10]

OC(CCN1CCCC1)(c1ccccc1)C1CCCCC1 (centres undefined)
inactive: Potency [1] | Potency [2] | Potency [3] | Potency [4] | Potency [5] | Potency [6] | Potency [7] | Potency [9] | Potency [10] | Potency [18] | Potency [11] | Potency [19] | Potency [13] | Potency [14]

NC1[C@H]2CN(c3nc4c(cc3F)c(=O)c(C(=O)O)cn4-c3ccc(F)cc3F)C[C@@H]12 (some centres undefined)
active: Potency [15] 21.1 µM
inactive: Potency [1] | Potency [2] | Potency [3] | Potency [4] | Potency [5] | Potency [6] | Potency [7] | Potency [9] | Potency [10] | Potency [18] | Potency [11] | Potency [19] | Potency [14]

CCCCN(CCCC)C(C(N)=O)c1ccc(OC)cc1 (centres undefined)
inactive: Potency [1] | Potency [2] | Potency [3] | Potency [4] | Potency [5] | Potency [6] | Potency [7] | Potency [8] | Potency [9] | Potency [10] | Potency [18] | Potency [11] | Potency [12] | Potency [13] | Potency [15] | Potency [16]

CC(C)C=O
inactive: Potency [1] | Potency [2] | Potency [3] | Potency [4] | Potency [17] | Potency [6] | Potency [7] | Potency [8] | Potency [9] | Potency [10] | Potency [18] | Potency [11] | Potency [13] | Potency [14] | Potency [15] | Potency [16]

Cc1cccc(N(C)C(=S)Oc2ccc3c(c2)CCC3)c1
inactive: Potency [1] | Potency [2] | Potency [3] | Potency [4] | Potency [5] | Potency [6] | Potency [7] | Potency [8] | Potency [9] | Potency [10] | Potency [18] | Potency [11] | Potency [12] | PLD induction [19] -4.02% [at 7.66 µM] | Potency [13] | Potency [14] | Potency [15] | Potency [16]

COc1cc(Nc2c(C#N)cnc3cc(OCCCN4CCN(C)CC4)c(OC)cc23)c(Cl)cc1Cl
inactive: Potency [1] | Potency [3] | Potency [17] | Potency [8] | Potency [18] | Potency [19] | Potency [13] | Potency [14] | Potency [16]
active: Potency [2] 21.3 µM | Potency [4] 9.52 µM | Potency [6] 9.52 µM | Potency [7] 23.9 µM | Potency [11] 29.8 µM | Potency [15] 29.8 µM

Cc1ccccc1N=C(N)Nc1ccccc1C
inactive: Potency [1] | Potency [2] | Potency [3] | Potency [4] | Potency [6] | Potency [7] | Potency [8] | Potency [9] | Potency [10] | Potency [11] | Potency [12] | Potency [13] | Potency [14] | Potency [15]

COC(=O)c1nc(Cl)c(Cl)nc1N
active: Potency [2] 19 µM | Potency [6] 9.52 µM | Potency [7] 6.74 µM | Potency [15] 10.6 µM | Potency [16] 5.31 µM
inactive: Potency [1] | Potency [17] | Potency [9] | Potency [18] | Potency [14]

CCOC(=O)c1ccc(O)c(O)c1
inactive: Potency [1] | Potency [2] | Potency [4] | Potency [17] | Potency [5] | Potency [6] | Potency [7] | Potency [9] | Potency [11] | Potency [12] | Potency [13] | Potency [14] | Potency [15] | Potency [16]

CC(C)(C)C(=O)C(=O)O
inactive: Potency [1] | Potency [2] | Potency [3] | Potency [17] | Potency [5] | Potency [6] | Potency [7] | Potency [10] | Potency [18] | Potency [11] | Potency [12] | Potency [14] | Potency [15] | Potency [16]

Cc1ccc(OC(=O)c2ccccc2O)cc1
active: Potency [13] 15.4 µM
inactive: Potency [1] | Potency [3] | Potency [4] | Potency [17] | Potency [5] | Potency [6] | Potency [7] | Potency [10] | Potency [18] | Potency [11] | Potency [14] | Potency [15] | Potency [16]

O=c1cc(-c2ccccc2)oc2cc(O)cc(O)c12
inactive: Potency [1] | Potency [2] | Potency [3] | Potency [17] | Potency [8] | Potency [10] | Potency [11] | Potency [14]
active: Potency [13] 6.86 µM | Potency [15] 48.6 µM | Potency [16] 61.1 µM

O=c1c(O)c(-c2ccc(O)cc2)oc2cc(O)cc(O)c12
active: Potency [13] 21.6 µM and 16.4 µM | Potency [16] 48.4 µM
inactive: Potency [1] | Potency [2] | Potency [3] | Potency [4] | Potency [9] | Potency [10] | Potency [18] | Potency [11] | Potency [14] | Potency [15]

O=C1c2ccccc2C(=O)C1(O)O
inactive: Potency [1] | Potency [2] | Potency [3] | Potency [17] | Potency [5] | Potency [6] | Potency [7] | Potency [8] | Potency [9] | Potency [10] | Potency [18] | Potency [11]
active: Potency [16] 54.8 µM

COc1cc(N)c(Cl)cc1C(=O)NC1CCN(CCCOc2ccc(F)cc2)CC1OC (centres undefined)
inactive: Potency [1] | Potency [2] | Potency [3] | Potency [17] | Potency [5] | Potency [8] | Potency [9] | Potency [10] | Potency [11] | Potency [19] | Potency [13] | Potency [14] | Potency [16]
active: Potency [6] 3.01 µM | Potency [7] 3.01 µM

Nc1nnc(-c2ccc([N+](=O)[O-])o2)o1
inactive: Potency [1] | Potency [2] | Potency [3] | Potency [17] | Potency [6] | Potency [7] | Potency [8] | Potency [9] | Potency [10] | Potency [14]
active: Potency [18] 61.1 µM | Potency [12] 54.5 µM | Potency [16] 27.3 µM
